Laboratory results from PubChem BioAssay (NCATS).
Inconclusive results are not listed. Calls of active or inactive are those of the source. Unless noted, calls follow the shape of the dose curve; as a rule, active = well fitted curve in the direction sought with a large enough effect; inconclusive = small, poorly fitted or top-dose-only effect, or another doubt; inactive = no such curve, though single readings can be large; an effect the other way counts as inactive or inconclusive.

Biological target: Alpha-galactosidase (Coffea arabica) (UniProt Q42656)
Sequence (Q42656 whole entry, looked up): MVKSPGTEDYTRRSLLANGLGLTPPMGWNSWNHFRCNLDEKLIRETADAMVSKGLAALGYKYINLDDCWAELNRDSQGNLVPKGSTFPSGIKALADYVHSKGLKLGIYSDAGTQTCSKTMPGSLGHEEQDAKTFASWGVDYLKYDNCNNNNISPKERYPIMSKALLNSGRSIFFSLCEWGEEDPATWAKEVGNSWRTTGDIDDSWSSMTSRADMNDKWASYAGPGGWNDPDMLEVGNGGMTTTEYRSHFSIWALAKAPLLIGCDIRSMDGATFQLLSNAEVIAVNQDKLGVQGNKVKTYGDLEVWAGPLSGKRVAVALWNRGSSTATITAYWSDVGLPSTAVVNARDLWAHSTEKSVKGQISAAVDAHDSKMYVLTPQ
Assay: Counterscreen for Glucocerebrosidase Inhibitors: qHTS Assay for Coffee Bean alpha-Galactosidase at pH 4.5 (AID 957);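 also: plate controls were enzyme alone for no effect and no enzyme for full effect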
Conditions: purified coffee bean alpha-galactosidase, fluorogenic substrate; series mostly up to 76.9 µM; activity change, negative = inhibition: at the top concentration
Method in brief: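 Enzyme is added first (2 nM final), then compounds titrated from 0.7 nM to 77 uM, then 80 uM 4-methylumbelliferyl alpha-D-galactopyranoside; after 20 min at room temperature a pH 10 NaOH/glycine stop precedes fluorescence reading at 365/440 nm.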

**Q.** For `COc1ccc(NC(=O)c2ccc(-c3ccc(-c4noc(C)n4)cc3C)cc2)cc1N1CCN(C)CC1`, which “activity change, negative = inhibition” value is on record?
**A.** 2.32% (inactive)

**Q.** Which “activity change, negative = inhibition” value does the source give for `CN(C)c1cc2c(Nc3ccc4c(cnn4Cc4ccccc4)c3)ncnc2cn1` here?
**A.** -4.71% (inactive)

**Q.** Which “activity change, negative = inhibition” value does the source give for `O=c1cc(-c2ccccc2)[nH]c2nc(Cl)ccc12` here?
**A.** 0.407% (inactive)

**Q.** For `N=C(N)c1ccc(OCCCCCOc2ccc(C(=N)N)cc2)cc1` (tested in a mixture with another compound), which “activity change, negative = inhibition” value is on record?
**A.** -2.46% (inactive)

Biological target: Alpha-galactosidase (Coffea arabica) (UniProt Q42656)
Assay: Counterscreen for Glucocerebrosidase Inhibitors: qHTS Assay for Coffee Bean alpha-Galactosidase at pH 5.9 (AID 998);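 also: plate controls were uninhibited enzyme for no effect and no-enzyme basal signal for full effect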
Conditions: coffee bean alpha-galactosidase enzyme assay; series mostly up to 76.9 µM; activity, negative = inhibition: at the top concentration
Method in brief: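 Enzyme 2 nM + cpd (0.7 nM–77 uM titration) + 4-MU-alpha-Gal 80 uM, pH 5.9 citrate/Tween-20, RT 20 min, NaOH/glycine stop pH 10, fluor 365/440. Normalized to no-enzyme and full-activity controls; Hill-fit AC50.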

**Q.** With `COc1ccc(NC(=O)c2ccc(-c3ccc(-c4noc(C)n4)cc3C)cc2)cc1N1CCN(C)CC1` as the molecule, how does the “activity, negative = inhibition” value read?
**A.** -1.92% (inactive)

**Q.** For `CN(C)c1cc2c(Nc3ccc4c(cnn4Cc4ccccc4)c3)ncnc2cn1`, which “activity, negative = inhibition” value is on record?
**A.** -1.34% (inactive)

**Q.** For `O=c1cc(-c2ccccc2)[nH]c2nc(Cl)ccc12`, which “activity, negative = inhibition” value is on record?
**A.** 1.92% (inactive)

**Q.** Which “activity, negative = inhibition” value does the source give for `N=C(N)c1ccc(OCCCCCOc2ccc(C(=N)N)cc2)cc1` (tested in a mixture with another compound) here?
**A.** -0.217% (inactive)

**Q.** Which “activity, negative = inhibition” value does the source give for `O=Nc1c(-c2c(O)[nH]c3ccccc23)[nH]c2ccccc12` here?
**A.** 0.0588% (inactive)

System: not listed separately
Assay: Validation screen for inhibitors of Lassa infection (AID 463096; calls by dose curve; also: potency is read from the fitted curve at half-maximal effect; as to activity change, negative = inhibition: % is scaled to controls: 0 for no effect and ±100 for the full control effect)
Conditions: Lassa virus infection, cell-based; series mostly up to 46.1 µM; activity change, negative = inhibition: at the top concentration

**Q.** Which Potency does the source give for `COc1ccc(NC(=O)c2ccc(-c3ccc(-c4noc(C)n4)cc3C)cc2)cc1N1CCN(C)CC1` here?
**A.** 7.94 µM (active)

**Q.** For `CC1CNCCN1S(=O)(=O)c1cccc2cnccc12` (configuration not stated), which “activity change, negative = inhibition” value is on record?
**A.** 2.4% (inactive)

**Q.** For `O=c1cc(-c2ccccc2)[nH]c2nc(Cl)ccc12`, which “activity change, negative = inhibition” value is on record?
**A.** -25.8% (inactive)

**Q.** Which Potency does the source give for `CCC1(O)CC2CN(CCc3c([nH]c4ccccc34)[C@@](C(=O)OC)(c3cc4c(cc3OC)N(C=O)C3[C@]45CCN4CC=C[C@@](CC)([C@@H](OC(C)=O)[C@]3(O)C(=O)OC)[C@H]45)C2)C1` (some centres not stated) here?
**A.** 20 µM (active)

**Q.** For `N=C(N)c1ccc(OCCCCCOc2ccc(C(=N)N)cc2)cc1` (tested in a mixture with another compound), which “activity change, negative = inhibition” value is on record?
**A.** -9.53% (inactive)

**Q.** For `CN1CCCC1CCOC(C)(c1ccccc1)c1ccc(Cl)cc1` (configuration not stated), which Potency is on record?
**A.** 10 µM (active)

**Q.** With `CCCCC[C@H](CC(=O)NO)C(=O)N[C@H](C(=O)N1CCC[C@H]1CO)C(C)C` as the molecule, how does the “activity change, negative = inhibition” value read?
**A.** -46.8% (inactive)

System: not listed separately
Assay: Inducers of the Endoplasmic Reticulum Stress Response (ERSR) in human glioma: Validation (AID 504836); also: 0% is about no effect
Conditions: human glioma cells, ER stress response reporter; series mostly up to 38.3 µM; activation: at the top concentration
Method in brief: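 Stably transfected U87-MG glioma cells carrying a GRP78-based luciferase sensor; 16 h compound incubation. Luminescence end-point read 10 min after Bright-Glo addition at room temperature.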

**Q.** For `Oc1ccc2ccccc2c1SSc1c(O)ccc2ccccc12`, which “activation” value is on record?
**A.** -5.03% (inactive)

**Q.** For `CCOC(=O)N1CCN(/[N+]([O-])=N/Oc2ccc([N+](=O)[O-])cc2[N+](=O)[O-])CC1`, which “activation” value is on record?
**A.** 3.95% (inactive)

**Q.** For `CNCCc1cnc(CCC(c2ccccc2)c2ccccc2)[nH]1`, which “activation” value is on record?
**A.** -3.88% (inactive)

**Q.** For `COc1ccc(NC(=O)c2ccc(-c3ccc(-c4noc(C)n4)cc3C)cc2)cc1N1CCN(C)CC1`, which “activation” value is on record?
**A.** -8.25% (inactive)

**Q.** Which “activation” value does the source give for `CCOC(=O)C1=C(C)NC(C)=C(C(=O)OCC)C1c1c(F)c(F)c(F)c(F)c1F` here?
**A.** -1.32% (inactive)

**Q.** For `CN(C)c1cc2c(Nc3ccc4c(cnn4Cc4ccccc4)c3)ncnc2cn1`, which “activation” value is on record?
**A.** 4.8% (inactive)

**Q.** With `O[Si](CCCN1CCCCC1)(c1ccc(F)cc1)C1CCCCC1` (configuration not stated) as the molecule, how does the “activation” value read?
**A.** -0.0462% (inactive)

**Q.** Which “activation” value does the source give for `CC1CNCCN1S(=O)(=O)c1cccc2cnccc12` (configuration not stated) here?
**A.** -7.48% (inactive)

**Q.** Which “activation” value does the source give for `O=c1cc(-c2ccccc2)[nH]c2nc(Cl)ccc12` here?
**A.** -4.53% (inactive)

**Q.** Which “activation” value does the source give for `CC(C)ON([C@@H](C(=O)NO)C(C)C)S(=O)(=O)c1ccc(-c2ccccc2)cc1` here?
**A.** -3.48% (inactive)

**Q.** Which “activation” value does the source give for `CCC1(O)CC2CN(CCc3c([nH]c4ccccc34)[C@@](C(=O)OC)(c3cc4c(cc3OC)N(C=O)C3[C@]45CCN4CC=C[C@@](CC)([C@@H](OC(C)=O)[C@]3(O)C(=O)OC)[C@H]45)C2)C1` (some centres not stated) here?
**A.** -3% (inactive)

**Q.** With `N=C(N)c1ccc(OCCCCCOc2ccc(C(=N)N)cc2)cc1` (tested in a mixture with another compound) as the molecule, how does the “activation” value read?
**A.** -5.08% (inactive)

**Q.** With `CN1CCCC1CCOC(C)(c1ccccc1)c1ccc(Cl)cc1` (configuration not stated) as the molecule, how does the “activation” value read?
**A.** -1.13% (inactive)

**Q.** For `CCCCC[C@H](CC(=O)NO)C(=O)N[C@H](C(=O)N1CCC[C@H]1CO)C(C)C`, which “activation” value is on record?
**A.** -0.938% (inactive)

System: not listed separately
Assay: qHTS for Inhibitors of the Functional Ribonucleoprotein Complex (vRNP) of Lassa (LASV) Arenavirus: LASV Primary Screen - GLuc reporter signal (AID 1347082; calls by dose curve; tested in HEK293 reporter line; also: nearly all actives have a fitted effect of over 60% in size; also: potency is read from the fitted curve at half-maximal effect; as to activity change, negative = inhibition: % is scaled to controls: 0 for no effect and ±100 for the full control effect)
Conditions: LASV minigenome vRNP, Gaussia luciferase reporter; series mostly up to 57.5 µM; activity change, negative = inhibition: at the top concentration

**Q.** Which Potency does the source give for `Oc1ccc2ccccc2c1SSc1c(O)ccc2ccccc12` here?
**A.** inactive

**Q.** Which Potency does the source give for `Cc1cc(Nc2ncnc3ccc(-c4ccc(CNCCS(C)(=O)=O)o4)cc23)ccc1Oc1ccn2ncnc2c1` here?
**A.** 15.3 µM (active)

**Q.** Which “activity change, negative = inhibition” value does the source give for `COC(=O)Nc1nc2ccc(C(=O)c3ccc(F)cc3)cc2[nH]1` here?
**A.** -34.1% (inactive)

**Q.** For `CCOC(=O)N1CCN(/[N+]([O-])=N/Oc2ccc([N+](=O)[O-])cc2[N+](=O)[O-])CC1`, which “activity change, negative = inhibition” value is on record?
**A.** -31.6% (inactive)

**Q.** For `CNCCc1cnc(CCC(c2ccccc2)c2ccccc2)[nH]1`, which “activity change, negative = inhibition” value is on record?
**A.** -31.8% (inactive)

**Q.** For `COc1ccc(NC(=O)c2ccc(-c3ccc(-c4noc(C)n4)cc3C)cc2)cc1N1CCN(C)CC1`, which “activity change, negative = inhibition” value is on record?
**A.** -1.04% (inactive)

**Q.** Which “activity change, negative = inhibition” value does the source give for `O=C(NC1CC1)c1cccc(-c2ccc3c(NC(=O)C4CC4)n[nH]c3c2)c1` here?
**A.** -22.5% (inactive)

**Q.** Which “activity change, negative = inhibition” value does the source give for `CCOC(=O)C1=C(C)NC(C)=C(C(=O)OCC)C1c1c(F)c(F)c(F)c(F)c1F` here?
**A.** -30.3% (inactive)

**Q.** With `CN(C)c1cc2c(Nc3ccc4c(cnn4Cc4ccccc4)c3)ncnc2cn1` as the molecule, how does the “activity change, negative = inhibition” value read?
**A.** -34.6% (inactive)

**Q.** With `O[Si](CCCN1CCCCC1)(c1ccc(F)cc1)C1CCCCC1` (configuration not stated) as the molecule, how does the “activity change, negative = inhibition” value read?
**A.** -33.2% (inactive)

**Q.** For `CC1CNCCN1S(=O)(=O)c1cccc2cnccc12` (configuration not stated), which “activity change, negative = inhibition” value is on record?
**A.** -37.9% (inactive)

**Q.** With `COc1ccc2c3c1OC1C[C@@H](O)C=C[C@@]31CCN(C)C2` (some centres not stated) as the molecule, how does the “activity change, negative = inhibition” value read?
**A.** -3.01% (inactive)

**Q.** For `CN1c2ccccc2C(=O)N2CCc3c([nH]c4ccccc34)C21` (configuration not stated), which “activity change, negative = inhibition” value is on record?
**A.** -18.6% (inactive)

**Q.** Which “activity change, negative = inhibition” value does the source give for `O=c1cc(-c2ccccc2)[nH]c2nc(Cl)ccc12` here?
**A.** -23.2% (inactive)

**Q.** With `CC(C)ON([C@@H](C(=O)NO)C(C)C)S(=O)(=O)c1ccc(-c2ccccc2)cc1` as the molecule, how does the “activity change, negative = inhibition” value read?
**A.** -28.5% (inactive)

**Q.** With `COc1ccc(-n2c(C)c([N+](=O)[O-])c3ccc(O)cc32)cc1` as the molecule, how does the “activity change, negative = inhibition” value read?
**A.** -25.8% (inactive)

**Q.** With `C[C@]12CC[C@H](O)CC1=CCC1C2CC[C@]2(C)C(n3cnc4ccccc43)=CCC12` (some centres not stated) as the molecule, how does the “activity change, negative = inhibition” value read?
**A.** -12.4% (inactive)

**Q.** With `COc1ccc(COc2cc3oc(=O)c4cc(C(C)O)ccc4c3cc2OC)cc1` (configuration not stated) as the molecule, how does the “activity change, negative = inhibition” value read?
**A.** -1.37% (inactive)

**Q.** For `CCN(CC)CCCC(C)Nc1nc(C)cc(Nc2ccc3nc(C)cc(N)c3c2)n1` (configuration not stated), which “activity change, negative = inhibition” value is on record?
**A.** 10.3% (inactive)

**Q.** Which “activity change, negative = inhibition” value does the source give for `CCOC(=O)N1c2ccc(C(F)(F)F)cc2[C@@H](N(Cc2cc(C(F)(F)F)cc(C(F)(F)F)c2)C(=O)OC)C[C@H]1CC` here?
**A.** -12.9% (inactive)

**Q.** Which “activity change, negative = inhibition” value does the source give for `CCC1(O)CC2CN(CCc3c([nH]c4ccccc34)[C@@](C(=O)OC)(c3cc4c(cc3OC)N(C=O)C3[C@]45CCN4CC=C[C@@](CC)([C@@H](OC(C)=O)[C@]3(O)C(=O)OC)[C@H]45)C2)C1` (some centres not stated) here?
**A.** -28.7% (inactive)

**Q.** For `N=C(N)c1ccc(OCCCCCOc2ccc(C(=N)N)cc2)cc1` (tested in a mixture with another compound), which Potency is on record?
**A.** 7.08 µM (active)

**Q.** Which “activity change, negative = inhibition” value does the source give for `CN1CCCC1CCOC(C)(c1ccccc1)c1ccc(Cl)cc1` (configuration not stated) here?
**A.** -29.6% (inactive)

**Q.** With `c1nc2nc(Nc3ccc(N4CCOCC4)cc3)nc(NC3CCCCC3)c2[nH]1` as the molecule, how does the “activity change, negative = inhibition” value read?
**A.** -19.4% (inactive)

**Q.** For `O=Nc1c(-c2c(O)[nH]c3ccccc23)[nH]c2ccccc12`, which “activity change, negative = inhibition” value is on record?
**A.** -21.8% (inactive)

**Q.** Which “activity change, negative = inhibition” value does the source give for `COc1cc2c(cc1OC)-c1c(OC)c(OC)cc3c1C(C2)N(C)CC3` (configuration not stated) here?
**A.** -34.2% (inactive)

**Q.** For `CCCCC[C@H](CC(=O)NO)C(=O)N[C@H](C(=O)N1CCC[C@H]1CO)C(C)C`, which “activity change, negative = inhibition” value is on record?
**A.** -28.4% (inactive)
